Sampled rows, rich in hits. Any-hit rate of the full collection: about 10%.
Luciferase inh = blocks purified firefly luciferase enzyme activity | AID 1347043 | Potency, µM (titrated, usually from 115 µM), actives largely listed as inhibitors | hit rate 2.5% among 76,000 | purified P. pyralis luciferase, luminescence, biochemical; note: nearly all actives have a fitted effect of over 65% in size
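FLuc 10nM, D-luciferin 10uM, ATP 10uM, Mg acetate 10mM, Tris acetate pH 7.5, Tween/BSA; cpd qHTS; enzyme added last; CCD luminescence.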
HEK293 tox = kills HEK 293 cells | HEK 293 viability, ATP luminescence (CellTiter-Glo), 48-72 h | Potency, µM (series often up to 115 µM), for inactives: at the top dose activity change, negative = cytotoxicity, actives largely listed as inhibitors | AID 1345083 | hit rate 6.6% among 94,000; note: nearly all actives have a fitted effect of over 60% in size
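qHTS cytotoxicity; HEK 293, 250 cells/well; compound pinned; 48 or 72 hr, 37 degree Celsius, 5% CO2, 95% humidity; CellTiter-Glo, 10 min RT; luminescence (ATP).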
GPT2 inh = GPT2 alanine aminotransferase inhibition. Q8TD30. Recombinant GPT2, coupled pyruvate oxidase/HRP Amplex Red fluorescence. Potency, µM (titrated, usually from 57.7 µM), without a hit: at the highest dose activity change, negative = inhibition, actives largely listed as inhibitors. hit rate 0.25% among 100,000; note: nearly all actives have a fitted effect of over 60% in size
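Inhibition is scored from Amplex Red fluorescence generated when pyruvate oxidase and HRP act on pyruvate released by GPT2. Reactions contain 10ng/uL enzyme, 250uM a-KG and 2mM L-alanine and run 30 min at room temperature.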
hNpr1 antagonist = blocks ANP-stimulated signaling of human Npr1 receptor | Potency, µM (doses to about 46.3 µM), without a hit: at the highest dose activity change, negative = inhibition, usual class: inhibitors | P16066 | HEK293 hNpr1 GloSensor cGMP, ANP-stimulated luminescence | hit rate 1.6% among 76,000; calls by dose curve; note: nearly all actives have a fitted effect of over 60% in size
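HEK293 cells stably expressing human Npr1 and cGMP GloSensor pGS-40F, loaded 2 h with 2% GloSensor reagent, given compound 30 min at room temperature. Luminescence read before and 20 min after 0.1 nM hNppA.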
3T3 cytotox = NIH 3T3 cell cytotoxicity | hit rate 4.3% among 94,000 | Potency, µM (highest dose often 96.7 µM), inactives show at the top dose activity change, negative = cytotoxicity, most hits filed as inhibitors | NIH 3T3 viability, CellTiter-Glo ATP luminescence, 48-72 h; note: nearly all actives have a fitted effect of over 55% in size
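Mouse fibroblast NIH 3T3 cells, 400 per well, received compound via pintool and were incubated for 48 or 72 hr prior to CellTiter-Glo ATP luminescence measurement.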
* marks the source's active call; other numbers are inactive results; ! = not active in a repeat; [ ] = another dose, or the depositor's remark. Unless noted, calls come from the whole dose curve; as a rule, active = well fitted curve in the direction sought with a large enough effect; inconclusive = small, poorly fitted or top-dose-only effect, or another doubt; inactive = no such curve, though single readings can be large; an effect the other way counts as inactive or inconclusive. % is set by controls: 0 for no effect and ±100 for the full control effect; potency is the fitted concentration of half-maximal effect.

What do the screens show for `CC(C)c1noc(CC2CCN(C(=O)c3ccc(C(C)(C)C)cc3)CC2)n1`?
Luciferase inh: inactive; HEK293 tox: inconclusive; GPT2 inh: inactive; hNpr1 antagonist: -4%; 3T3 cytotox: -27%

Results for Clc1cccc(-c2noc(-c3nc(-c4ccncc4)no3)n2)c1 ?
Luciferase inh: inactive; HEK293 tox: 8%; GPT2 inh: -5%; hNpr1 antagonist: 6%; 3T3 cytotox: inactive

How did N#Cc1cccc(CN2CCc3nc(C(=O)NCc4ccncc4)oc3CC2)c1 do in these assays?
Luciferase inh: inactive; HEK293 tox: inconclusive; GPT2 inh: 2%[88.5 µM]; hNpr1 antagonist: -26%[70.6 µM]; 3T3 cytotox: -26%[138 µM]

What do the screens show for `Cc1ccc(-c2cc3c(=O)n(CCNC(=O)c4ccoc4)ccn3n2)c(C)c1`?
Luciferase inh: inconclusive; HEK293 tox: inconclusive; GPT2 inh: inactive; hNpr1 antagonist: -5%; 3T3 cytotox: inconclusive

How did CC(C)c1ccc(CNC(=O)c2cc3n(n2)CC(c2ccc(Cl)cc2)OC3)cc1 (stereo not drawn) do in these assays?
Luciferase inh: inactive; HEK293 tox: 32µM*; GPT2 inh: -4%; hNpr1 antagonist: -27%; 3T3 cytotox: 28µM*

How did COc1ccc(-n2c(=O)c3c(n2Cc2ccccc2)CN(Cc2c[nH]c4ccccc24)CC3)cc1 do in these assays?
Luciferase inh: inactive; HEK293 tox: inconclusive; GPT2 inh: inactive; hNpr1 antagonist: -17%; 3T3 cytotox: inconclusive

Results for O=C(CNC(=O)c1cccc(-c2ccsc2)c1)NCc1ccccc1F ?
HEK293 tox: inactive; GPT2 inh: -7%; 3T3 cytotox: -10%

Results for CCCC(=O)N1Cc2ccccc2CC2(CCN(Cc3ccncc3)C2)C1 (stereo not drawn) ?
HEK293 tox: -26%; GPT2 inh: -12%; 3T3 cytotox: -12%

Results for O=c1c2c(n(Cc3cccnc3)n1CCc1ccccc1)CN(CC1CCOC1)CC2 (stereo not drawn) ?
Luciferase inh: inactive; HEK293 tox: -14%[172 µM]; GPT2 inh: inactive; hNpr1 antagonist: 2%[70.6 µM]; 3T3 cytotox: 45µM*

What do the screens show for `CC(c1ccccc1)N1CCN(c2cccc(CN(C)S(C)(=O)=O)c2)CC1` (stereo not drawn)?
HEK293 tox: 45µM*; 3T3 cytotox: inconclusive

Results for CCOCCNC(=O)C1CCCN1Cc1cccc(-c2ccc(C)c(Cl)c2)c1 (stereo not drawn) ?
HEK293 tox: inconclusive; 3T3 cytotox: 14µM*

What do the screens show for `COc1cccc(CNC(=O)C2CCCN2Cc2ccc(-c3cccc(OC)c3)cc2)c1` (stereo not drawn)?
HEK293 tox: inconclusive; GPT2 inh: -4%; 3T3 cytotox: 35µM*

Results for COc1ccc(CNC(=O)C2CCN(c3nccc(Nc4ccc(C)cc4)n3)CC2)cc1 ?
HEK293 tox: inconclusive; GPT2 inh: 1%; 3T3 cytotox: 28µM*

How did CC(C)NC(=O)N1CCN(c2nccc(Nc3ccccc3F)n2)CC1 do in these assays?
HEK293 tox: 25µM*; GPT2 inh: inactive; 3T3 cytotox: inconclusive

What do the screens show for `O=C(O)COCC(=O)N[C@H]1CCN2C(=O)c3cc(-c4cccs4)ccc3NC(=O)[C@H]12`?
Luciferase inh: inactive; HEK293 tox: -11%[172 µM]; GPT2 inh: inactive; hNpr1 antagonist: -7%[70.6 µM]; 3T3 cytotox: -14%[174 µM]

How did COc1ccccc1CNC(=O)C1CCCN1c1nccc(Nc2ccccc2F)n1 (stereo not drawn) do in these assays?
HEK293 tox: 40µM*; GPT2 inh: inactive; 3T3 cytotox: inconclusive

Results for O=C(c1ccc(Cl)cc1)N1CC(c2nnc(-c3ccncc3)o2)C2(CCOCC2)C1 (stereo not drawn) ?
Luciferase inh: inactive; HEK293 tox: -22%; GPT2 inh: inactive; hNpr1 antagonist: 1%; 3T3 cytotox: -23%

What do the screens show for `COc1ccccc1-c1ccc(C(=O)N2CCC(NC(=O)Nc3ccc(Cl)cc3)CC2)cc1`?
HEK293 tox: 32µM*; GPT2 inh: inactive; 3T3 cytotox: inconclusive

How did CCN(CC)C(=S)SSC(=S)N(CC)CC do in these assays?
GPT2 inh: 11µM*!

What do the screens show for `COCCCn1c(=O)c(C(=O)NCc2cccc(Cl)c2)nc2cccnc21`?
HEK293 tox: -25%; GPT2 inh: inactive; 3T3 cytotox: inconclusive

Results for c1ccc(CN2CC(CNc3cccnc3)C3(C2)CN(c2ccccc2)C3)cc1 (stereo not drawn) ?
Luciferase inh: inactive; HEK293 tox: inconclusive; GPT2 inh: 0%[88.5 µM]; hNpr1 antagonist: -4%[70.6 µM]; 3T3 cytotox: 50µM*

How did O=C(NCc1cccc(C(F)(F)F)c1)C1CCCN(c2ccnc3ccnn23)C1 (stereo not drawn) do in these assays?
HEK293 tox: 45µM*; GPT2 inh: -6%; 3T3 cytotox: inconclusive

How did Cn1nc(C2CCCN(C(=O)c3ccccc3)C2)n(C2CCCC2)c1=O (stereo not drawn) do in these assays?
HEK293 tox: -20%; GPT2 inh: inactive; 3T3 cytotox: -31%

What do the screens show for `CC(=O)N1CCCC(C(=O)N2CCC(c3nc4ncccc4[nH]3)C2)C1` (stereo not drawn)?
HEK293 tox: 2%; GPT2 inh: inactive; 3T3 cytotox: inactive

What do the screens show for `CC(C)C[C@@H]1N[C@H](C(=O)NCCN(C)C)Cc2c[nH]c3cccc1c23`?
Luciferase inh: inactive; HEK293 tox: 100µM*; GPT2 inh: inactive; hNpr1 antagonist: 1%[70.6 µM]; 3T3 cytotox: 56µM*

What do the screens show for `CC(=O)N1CCN([C@H]2[C@@H]3OC[C@@H](O3)[C@@H](NC(=O)Nc3ccccc3)[C@@H]2O)CC1`?
Luciferase inh: inactive; HEK293 tox: 0%[172 µM]; GPT2 inh: inconclusive; hNpr1 antagonist: -6%[70.6 µM]; 3T3 cytotox: 0%[174 µM]

How did CCn1c2c(c(=O)n1Cc1ccccc1)CCN(C(=O)C1CCCO1)C2 (stereo not drawn) do in these assays?
Luciferase inh: inactive; HEK293 tox: inactive; GPT2 inh: -17%[88.5 µM]; hNpr1 antagonist: 0%[70.6 µM]; 3T3 cytotox: inconclusive

From PubChem
